Experimental data from PubChem BioAssay (Tox21).
“And” between values parts separate entries of the source, which are not always exact repeats. Equal entries are not always repeated. Some structures have more than one record in an assay (separate samples or runs), and their calls can disagree. The source made the active and inactive calls. Entries that show only a call come without a potency. Unless noted, calls follow the shape of the dose curve; as a rule, active = well fitted curve in the direction sought with a large enough effect in the repeat runs; inconclusive = weak or mixed curves; inactive = no such curve, though single readings can be large; an effect the other way counts as inactive or inconclusive.

Assays:
[1] = qHTS assay to identify small molecule antagonists of the thyroid receptor (TR) signaling pathway - cell viability counter screen (AID 743064); conditions: GH3.TRE-Luc viability, CellTiter-Fluor, 24 h; series mostly up to 70.3 µM; also: nearly all actives have a fitted effect of over 50% in size; also: potency is read from the fitted curve at half-maximal effect
Procedure, shortened: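 CellTiter-Fluor readout, 30 min at 37 °C/5% CO2, following 23.5 h incubation of GH3.TRE-Luc cells with test compound and 1 nM T3 (final).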

[2] = qHTS assay to identify small molecule antagonists of the thyroid receptor (TR) signaling pathway (AID 743065); conditions: GH3.TRE-Luc, T3-stimulated luciferase inhibition, 23.5 h; series mostly up to 70.3 µM; also: nearly all actives have a fitted effect of over 55% in size; also: potency is read from the fitted curve at half-maximal effect
Procedure, shortened: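 GH3.TRE-Luc rat pituitary cells carrying two TR response elements driving luciferase were plated for 4 h, given compound plus 1 nM T3 (final), and incubated 23.5 h at 37 C. ONE-Glo luminescence measured reporter inhibition; CellTiter-Fluor fluorescence tracked cytotoxicity.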

[3] = tested on: thyroid hormone receptor (rat, GH3 cells); assay: qHTS assay to identify small molecule agonists of the thyroid receptor (TR) signaling pathway (AID 743066; calls by dose curve); conditions: GH3.TRE-Luc cells, TR agonist luciferase, 24 h; series mostly up to 83.9 µM
[4] = qHTS assay to identify small molecule antagonists of the estrogen receptor alpha (ER-alpha) signaling pathway - cell viability counter screen (AID 743074; calls by dose curve;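 also: HEK293 cells carrying ER-alpha-UAS-bla reporter stimulated with 17beta-estradiol; nearly all actives have a fitted effect of over 45% in size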; also: potency is read from the fitted curve at half-maximal effect); conditions: ERalpha-bla HEK293 viability, CellTiter-Glo luminescence, 18 h; series mostly up to 69.4 µM
[5] = qHTS assay to identify small molecule antagonists of the estrogen receptor alpha (ER-alpha) signaling pathway using the BG1 cell line - cell viability counter screen (AID 743081); conditions: BG1Luc4E2 viability, CellTiter-Fluor, 22 h; series mostly up to 70.3 µM;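 also: compound given together with 17beta-estradiol as the ER stimulus; nearly all actives have a fitted effect of over 45% in size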; also: potency is read from the fitted curve at half-maximal effect
[6] = molecular target: Aromatase (Homo sapiens) (UniProt P11511); assay: qHTS assay to identify aromatase inhibitors (AID 743083); conditions: MCF-7 aro ERE, testosterone-driven ERE luciferase, 24 h; series mostly up to 70.3 µM; also: nearly all actives have a fitted effect of over 55% in size; also: potency is read from the fitted curve at half-maximal effect
Chain of Aromatase (Homo sapiens) (P11511 whole entry, looked up): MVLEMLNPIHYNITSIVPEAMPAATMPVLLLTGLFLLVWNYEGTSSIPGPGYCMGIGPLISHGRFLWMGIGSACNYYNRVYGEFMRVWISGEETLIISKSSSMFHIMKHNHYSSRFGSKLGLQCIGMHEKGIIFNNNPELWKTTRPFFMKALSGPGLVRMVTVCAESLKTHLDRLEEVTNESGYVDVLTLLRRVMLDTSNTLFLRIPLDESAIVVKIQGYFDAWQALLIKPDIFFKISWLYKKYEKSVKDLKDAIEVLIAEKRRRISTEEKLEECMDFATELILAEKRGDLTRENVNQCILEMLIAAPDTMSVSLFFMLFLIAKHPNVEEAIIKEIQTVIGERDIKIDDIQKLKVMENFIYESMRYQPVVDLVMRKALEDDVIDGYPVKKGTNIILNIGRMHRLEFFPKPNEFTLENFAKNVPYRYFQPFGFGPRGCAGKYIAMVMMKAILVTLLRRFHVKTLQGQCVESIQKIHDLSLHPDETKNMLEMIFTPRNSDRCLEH

[7] = qHTS assay to identify aromatase inhibitors - cell viability counter screen (AID 743084); conditions: MCF-7 aro ERE viability, CellTiter-Fluor, 24 h; series mostly up to 70.3 µM;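 also: cells stimulated with testosterone during compound exposure; nearly all actives have a fitted effect of over 55% in size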; also: potency is read from the fitted curve at half-maximal effect
[8] = molecular target: Estrogen receptor (Homo sapiens) (UniProt P03372); assay: qHTS assay to identify small molecule antagonists of the estrogen receptor alpha (ER-alpha) signaling pathway (AID 743069; active = well fitted curve in the direction sought with a large enough effect in the signal ratio in the repeat runs, not every such curve was filed as active; inconclusive = weak or mixed curves, or effect the other way; inactive = no such curve, though single readings can be large or run the other way; the % refers to the signal ratio; also: potency is read from the fitted curve at half-maximal effect); conditions: HEK293 ER-alpha-UAS-bla, beta-lactamase ratio, antagonist mode; series mostly up to 69.4 µM
Chain of Estrogen receptor (Homo sapiens) (P03372 whole entry, looked up): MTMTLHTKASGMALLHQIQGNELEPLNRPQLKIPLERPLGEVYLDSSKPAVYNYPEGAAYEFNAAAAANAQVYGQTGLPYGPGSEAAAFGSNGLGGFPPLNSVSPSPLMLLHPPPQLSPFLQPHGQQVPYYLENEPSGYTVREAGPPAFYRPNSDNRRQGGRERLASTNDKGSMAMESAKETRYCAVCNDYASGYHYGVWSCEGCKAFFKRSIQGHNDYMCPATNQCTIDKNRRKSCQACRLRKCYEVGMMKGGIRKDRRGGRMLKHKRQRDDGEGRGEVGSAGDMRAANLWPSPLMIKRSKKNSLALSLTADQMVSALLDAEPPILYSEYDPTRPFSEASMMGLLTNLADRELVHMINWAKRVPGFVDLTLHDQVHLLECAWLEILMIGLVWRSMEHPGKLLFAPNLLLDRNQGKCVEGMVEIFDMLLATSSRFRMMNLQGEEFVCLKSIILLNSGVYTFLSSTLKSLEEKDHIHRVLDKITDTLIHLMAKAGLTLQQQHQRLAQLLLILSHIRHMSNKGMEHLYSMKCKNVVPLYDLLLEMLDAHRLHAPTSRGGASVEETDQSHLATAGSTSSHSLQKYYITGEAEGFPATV
Procedure, shortened: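 Estradiol-stimulated ER-alpha-UAS-bla HEK293 cells, 18 hr compound exposure at 37C. LiveBLAzer B/G substrate, 2 hr RT, fluorescence read.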

[9] = molecular target: Estrogen receptor (Homo sapiens) (UniProt P03372); assay: qHTS assay to identify small molecule agonists of the estrogen receptor alpha (ER-alpha) signaling pathway (AID 743075; calls by dose curve;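 also: HEK293 GripTite cells with ER-alpha and UAS-driven beta-lactamase reporter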; also: potency is read from the fitted curve at half-maximal effect); conditions: HEK293 ER-alpha-UAS-bla, beta-lactamase FRET ratio, 18 h; series mostly up to 70.1 µM
[10] = molecular target: Estrogen receptor (Homo sapiens) (UniProt P03372); assay: qHTS assay to identify small molecule agonists of the estrogen receptor alpha (ER-alpha) signaling pathway using the BG1 cell line (AID 743079); conditions: BG1Luc4E2 cells, ERE-luciferase agonist, 22 h; series mostly up to 70.3 µM; also: nearly all actives have a fitted effect of over 20% in size; also: potency is read from the fitted curve at half-maximal effect

SMILES | Potency [1] | Potency [2] | Potency [3] | Potency [4] | Potency [5] | Potency [6] | Potency [7] | Potency [8] | Potency [9] | Potency [10]
CCCCn1cc[n+](C)c1C | inactive | inactive | inactive | inactive | inactive | inactive | inactive | – | – | –
Nc1ccc(Cl)cc1 | inactive | inactive | inactive | inactive | inactive | inactive | inactive | 9.95 µM [inconclusive] (active) | inactive | inactive
OCCOc1ccccc1 | inactive | inactive | inactive | inactive | inactive | inactive | inactive | inactive | inactive | inactive
Nc1ccc(-c2ccc(N)c(Cl)c2)cc1Cl | 30.8 µM (active) and 18 µM (active) and 30.6 µM (active) | 27.4 µM (active) and 10.1 µM (active) and 17.2 µM (active) | inactive | inactive and 17.4 µM (active) | inactive | – | inactive | 27.7 µM [inhibitor] (active) | 24.7 µM [inconclusive] (active) and 20.4 µM [inconclusive] (active) and 54.9 µM [inconclusive] (active) | 9.04 µM (active) and 6.86 µM (active)
Oc1cccc2cccnc12 | – | – | inactive | inactive | inactive | – | 1.38 µM (active) and 686 nM (active) | – | – | –
CCCCn1cc[n+](C)c1 | inactive | inactive | inactive | inactive | inactive | inactive | inactive | – | – | –
CC[n+]1ccccc1 | inactive and 34.1 µM (active) | – | inactive | inactive | inactive and 30.4 µM (active) | inactive and 54 µM (active) | inactive and 54 µM (active) | – | – | –
CCCCCCCCCCCCOS(=O)(=O)O | inactive | – | inactive | inactive | inactive | – | inactive | – | – | –
CCCC[n+]1ccc(C)cc1 | inactive and 30.5 µM (active) | – | inactive | inactive and 48.7 µM (active) | inactive | inactive and 19.4 µM (active) | inactive | – | – | –
O=C(O)c1ccccc1O | inactive | – | inactive | inactive | inactive | – | – | – | – | –
CC(=O)O | inactive | – | inactive | inactive | inactive | inactive | inactive | – | – | –
O=P1(N(CCCl)CCCl)NCCCO1 (centres undefined) | inactive | – | inactive | inactive | inactive | inactive | inactive | inactive | inactive | inactive and 27.3 µM (active)
C[N+](C)(C)Cc1ccccc1 | inactive | – | inactive | inactive | inactive | inactive | inactive | inactive | inactive | inactive
CCn1cc[n+](C)c1C | inactive | – | – | inactive | inactive | inactive | inactive | – | – | –
CCCCCCCCCCCCCCCCn1cc[n+](C)c1 | – | – | inactive | – | inactive and 49 µM (active) and 27.4 µM (active) | – | – | – | – | –
O=C(O)COc1ccc(Cl)cc1Cl | inactive | – | – | inactive | inactive | – | – | – | – | –
CCC[N+]1(C)CCCC1 | inactive | – | – | inactive | inactive | – | – | – | – | –
CCCCCCCCCCn1cc[n+](C)c1 | – | – | – | – | – | – | 24.6 µM (active) and inactive | – | – | –
O=C(O)CCl | inactive | inactive | inactive | inactive | inactive | inactive | inactive | – | – | –

SMILES | Potency [1] | Potency [2] | Potency [3] | Potency [4] | Potency [5] | Potency [6] | Potency [7] | Potency [8] | Potency [9] | Potency [10]
O=c1[nH]c(=O)n(Cl)c(=O)n1Cl | inactive | – | inactive | inactive | inactive | inactive | inactive | – | – | –
CCCn1cc[n+](C)c1 | inactive | – | – | inactive | inactive | inactive | inactive | – | – | –
CC[N+]1(C)CCCC1 | inactive | inactive | inactive | inactive | inactive | inactive | inactive | – | – | –
CCCCCCCCCCCC(=O)O | inactive | – | inactive | inactive | inactive | – | inactive | – | – | –
O=S(=O)(O)O | inactive | – | – | inactive | inactive | inactive | inactive | – | – | –
Oc1ccccc1-c1ccccc1 | inactive | – | inactive | inactive | inactive | inactive | inactive | inactive | inactive | inactive
CCCCCCn1cc[n+](C)c1 | inactive | inactive | inactive | – | inactive | inactive | inactive | – | – | –
CN(C)[C@@H]1C(=O)C(C(N)=O)=C(O)[C@@]2(O)C(=O)C3=C(O)c4c(O)cccc4[C@@](C)(O)[C@H]3[C@H](O)[C@@H]12 | inactive | – | inactive | inactive | inactive | inactive | inactive | – | – | –
CCOP(=S)(OCC)Oc1ccc2c(C)c(Cl)c(=O)oc2c1 | inactive | inactive | inactive | inactive | inactive | inactive | inactive | – | – | –
CNC | inactive | – | – | inactive | inactive | inactive | inactive | – | – | –
O=c1nc(O)n(Cl)c(=O)n1Cl | inactive | – | inactive | inactive | inactive | inactive | inactive | – | – | –
Nc1ccccc1 | inactive | – | inactive | inactive and 24.5 µM (active) | inactive | inactive | inactive | – | – | –
CCCC[n+]1ccccc1 | inactive | inactive | inactive | inactive | inactive | inactive | inactive | – | – | –
COCC(=O)N(c1c(C)cccc1C)C(C)C(=O)OC (centres undefined) | inactive | – | – | inactive | inactive | inactive | inactive | inactive | inactive | inactive
COP(=O)(OC)C(O)C(Cl)(Cl)Cl (centres undefined) | inactive | inactive | inactive | inactive | inactive | inactive | inactive | – | – | –
O=[N+]([O-])O | inactive | – | – | inactive | inactive | inactive | inactive | – | – | –
CCCC[n+]1ccccc1C | inactive | – | – | inactive | inactive | inactive | inactive | – | – | –
CCCCCCCCn1cc[n+](C)c1 | 54.4 µM (active) | 27.3 µM (active) and 54.9 µM (active) | inactive | – | inactive | 34.3 µM (active) and 27.5 µM (active) and 55 µM (active) | inactive | – | – | –
